# Source: paper PMC7862700, “An all-to-all approach to the identification of sequence-specific readers for epigenetic DNA modifications on cytosine”
# What was measured:
# Test in all cases: DAPPL (digital affinity profiling via proximity ligation, sequencing); 10 mM Tris-HCl pH 7.5, 50 mM NaCl, 1 mM DTT, 4% glycerol, room temperature, 30 min; GST-TFs on glutathione beads, 16-mer random dsDNA library, 0.1% formaldehyde crosslink after washing; high values mean tight binding
# [1] = biological target: T1, FEV (Homo sapiens, UniProt Q99581 1-238); conditions: protein: recombinant; tags: N-terminal GST; dsDNA, one strand shown
# T1 sequence: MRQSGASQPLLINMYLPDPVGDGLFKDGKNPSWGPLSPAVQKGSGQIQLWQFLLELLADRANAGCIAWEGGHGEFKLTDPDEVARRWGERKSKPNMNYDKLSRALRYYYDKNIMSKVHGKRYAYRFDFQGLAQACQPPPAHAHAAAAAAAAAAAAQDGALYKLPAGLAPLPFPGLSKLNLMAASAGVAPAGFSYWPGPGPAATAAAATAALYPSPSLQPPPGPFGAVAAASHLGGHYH
# In short: (§1)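 Human transcription factors were made in yeast as GST fusions, captured on glutathione beads and barcoded with DNA. With a tag-only sample included, the pool was incubated with 200 nmole of a random double-stranded 16-mer DNA library in Tris/NaCl/DTT/glycerol buffer at room temperature for 30 min, then crosslinked with 0.1% formaldehyde after washing, ligated by proximity, amplified and sequenced. For binding signal, each hexamer's read frequency for a factor is divided by its frequency for the tag-only sample.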
# [2] = biological target: ETV5 (Homo sapiens, UniProt P41161 1-510); conditions: protein: recombinant; tags: N-terminal GST; dsDNA, one strand shown
# Chain of ETV5 (P41161 whole entry): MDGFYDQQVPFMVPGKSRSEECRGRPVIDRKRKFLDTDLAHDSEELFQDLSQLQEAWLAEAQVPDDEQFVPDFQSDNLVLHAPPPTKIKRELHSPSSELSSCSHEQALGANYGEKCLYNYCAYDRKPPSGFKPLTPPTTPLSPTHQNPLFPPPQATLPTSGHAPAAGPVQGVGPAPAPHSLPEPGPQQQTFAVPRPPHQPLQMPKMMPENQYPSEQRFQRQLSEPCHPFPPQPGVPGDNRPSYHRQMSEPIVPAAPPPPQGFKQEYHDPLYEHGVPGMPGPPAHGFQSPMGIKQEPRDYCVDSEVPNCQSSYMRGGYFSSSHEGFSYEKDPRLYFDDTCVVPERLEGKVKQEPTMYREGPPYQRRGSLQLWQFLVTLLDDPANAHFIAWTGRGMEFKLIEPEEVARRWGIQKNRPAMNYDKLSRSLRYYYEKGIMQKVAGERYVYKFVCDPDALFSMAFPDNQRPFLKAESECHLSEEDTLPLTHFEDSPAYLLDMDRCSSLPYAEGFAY
# In short: as §1
# [3] = biological target: HSF1 (Homo sapiens, UniProt Q00613 1-529); conditions: protein: recombinant; tags: N-terminal GST; chain copies: 3; dsDNA, one strand shown
# Chain of HSF1 (Q00613 whole entry): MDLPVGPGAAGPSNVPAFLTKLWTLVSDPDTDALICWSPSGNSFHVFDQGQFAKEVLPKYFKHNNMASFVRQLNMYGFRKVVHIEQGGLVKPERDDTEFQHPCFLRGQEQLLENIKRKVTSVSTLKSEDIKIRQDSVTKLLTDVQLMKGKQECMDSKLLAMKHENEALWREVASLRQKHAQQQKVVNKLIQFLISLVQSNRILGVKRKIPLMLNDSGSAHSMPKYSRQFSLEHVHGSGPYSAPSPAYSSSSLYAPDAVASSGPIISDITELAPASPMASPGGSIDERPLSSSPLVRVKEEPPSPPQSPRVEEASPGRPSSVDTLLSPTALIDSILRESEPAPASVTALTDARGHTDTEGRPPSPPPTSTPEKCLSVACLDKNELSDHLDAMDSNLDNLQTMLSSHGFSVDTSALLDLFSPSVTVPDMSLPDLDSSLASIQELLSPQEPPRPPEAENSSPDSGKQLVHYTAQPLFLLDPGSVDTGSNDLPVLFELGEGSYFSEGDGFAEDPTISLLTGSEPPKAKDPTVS
# In short: as §1
# [4] = biological target: T2, SPIC (Homo sapiens, UniProt Q8N5J4 1-248); conditions: protein: recombinant; tags: N-terminal GST; dsDNA, one strand shown
# T2 sequence: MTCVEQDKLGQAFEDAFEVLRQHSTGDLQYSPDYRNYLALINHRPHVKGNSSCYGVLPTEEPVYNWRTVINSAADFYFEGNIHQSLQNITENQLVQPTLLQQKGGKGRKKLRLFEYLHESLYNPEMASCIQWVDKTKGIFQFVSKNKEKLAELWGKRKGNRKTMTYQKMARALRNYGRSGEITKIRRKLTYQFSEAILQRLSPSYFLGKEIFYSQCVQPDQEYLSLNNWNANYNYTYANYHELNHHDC
# In short: as §1
# [5] = biological target: ELF4 (Homo sapiens, UniProt Q99607 1-663); conditions: protein: recombinant; tags: N-terminal GST; dsDNA, one strand shown
# Chain of ELF4 (Q99607 whole entry): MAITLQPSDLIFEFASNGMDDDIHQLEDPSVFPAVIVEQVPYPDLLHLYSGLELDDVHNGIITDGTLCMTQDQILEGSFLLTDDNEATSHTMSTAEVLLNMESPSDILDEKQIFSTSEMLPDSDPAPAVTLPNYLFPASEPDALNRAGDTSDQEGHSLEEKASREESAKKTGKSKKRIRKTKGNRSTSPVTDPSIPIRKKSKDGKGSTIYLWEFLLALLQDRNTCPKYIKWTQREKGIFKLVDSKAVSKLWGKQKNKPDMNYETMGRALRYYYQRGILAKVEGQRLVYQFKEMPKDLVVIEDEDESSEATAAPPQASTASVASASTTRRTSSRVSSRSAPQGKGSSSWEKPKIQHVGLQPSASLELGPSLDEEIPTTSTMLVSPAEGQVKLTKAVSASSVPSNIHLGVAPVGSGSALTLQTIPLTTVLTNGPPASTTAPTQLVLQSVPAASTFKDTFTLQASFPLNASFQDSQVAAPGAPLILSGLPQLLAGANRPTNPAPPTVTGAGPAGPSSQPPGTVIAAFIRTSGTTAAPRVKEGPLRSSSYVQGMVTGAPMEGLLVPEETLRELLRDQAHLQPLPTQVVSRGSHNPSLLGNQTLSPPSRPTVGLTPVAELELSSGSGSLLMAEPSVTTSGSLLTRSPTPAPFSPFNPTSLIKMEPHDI
# In short: as §1
# [6] = biological target: T3, ELK4 (Homo sapiens, UniProt P28324-2 1-405); conditions: protein: recombinant; tags: N-terminal GST; dsDNA, one strand shown
# T3 sequence: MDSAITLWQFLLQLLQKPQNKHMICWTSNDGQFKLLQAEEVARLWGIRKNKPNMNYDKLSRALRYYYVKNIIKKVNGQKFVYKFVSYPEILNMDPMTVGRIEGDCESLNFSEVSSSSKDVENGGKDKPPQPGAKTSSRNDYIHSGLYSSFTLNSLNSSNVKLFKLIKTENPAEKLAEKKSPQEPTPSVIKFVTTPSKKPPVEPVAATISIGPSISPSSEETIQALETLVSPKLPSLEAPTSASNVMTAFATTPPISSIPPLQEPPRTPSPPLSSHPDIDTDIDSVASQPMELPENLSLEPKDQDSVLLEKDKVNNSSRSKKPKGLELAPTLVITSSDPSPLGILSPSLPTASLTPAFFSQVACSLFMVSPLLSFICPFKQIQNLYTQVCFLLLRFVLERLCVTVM
# In short: as §1
# [7] = biological target: T4, ETV2 (Homo sapiens, UniProt O00321 1-342); conditions: protein: recombinant; tags: N-terminal GST; dsDNA, one strand shown
# T4 sequence: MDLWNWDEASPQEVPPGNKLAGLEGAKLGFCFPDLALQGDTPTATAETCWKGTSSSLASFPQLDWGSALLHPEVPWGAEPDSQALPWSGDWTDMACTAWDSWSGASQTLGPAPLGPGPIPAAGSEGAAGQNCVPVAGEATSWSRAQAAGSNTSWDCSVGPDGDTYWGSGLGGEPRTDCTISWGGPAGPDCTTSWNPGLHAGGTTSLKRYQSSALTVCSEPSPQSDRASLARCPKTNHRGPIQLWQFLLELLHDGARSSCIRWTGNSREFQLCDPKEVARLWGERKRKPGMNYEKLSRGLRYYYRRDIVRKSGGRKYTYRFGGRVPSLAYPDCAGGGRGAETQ
# In short: as §1
# [8] = biological target: T5, ELF3 (Homo sapiens, UniProt P78545 1-371); conditions: protein: recombinant; tags: N-terminal GST; dsDNA, one strand shown
# T5 sequence: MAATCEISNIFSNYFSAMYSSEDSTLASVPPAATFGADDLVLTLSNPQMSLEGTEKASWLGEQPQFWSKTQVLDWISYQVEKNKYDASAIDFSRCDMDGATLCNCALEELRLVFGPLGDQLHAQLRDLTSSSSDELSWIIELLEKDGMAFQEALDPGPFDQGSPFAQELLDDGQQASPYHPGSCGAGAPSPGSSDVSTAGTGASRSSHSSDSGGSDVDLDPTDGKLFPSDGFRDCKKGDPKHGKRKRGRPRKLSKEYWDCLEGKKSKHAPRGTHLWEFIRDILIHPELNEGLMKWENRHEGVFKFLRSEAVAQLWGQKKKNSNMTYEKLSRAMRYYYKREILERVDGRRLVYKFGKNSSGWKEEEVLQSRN
# In short: as §1
# [9] = biological target: CRX (Homo sapiens, UniProt O43186 1-299); conditions: protein: recombinant; tags: N-terminal GST; dsDNA, one strand shown
# Chain of CRX (O43186 whole entry): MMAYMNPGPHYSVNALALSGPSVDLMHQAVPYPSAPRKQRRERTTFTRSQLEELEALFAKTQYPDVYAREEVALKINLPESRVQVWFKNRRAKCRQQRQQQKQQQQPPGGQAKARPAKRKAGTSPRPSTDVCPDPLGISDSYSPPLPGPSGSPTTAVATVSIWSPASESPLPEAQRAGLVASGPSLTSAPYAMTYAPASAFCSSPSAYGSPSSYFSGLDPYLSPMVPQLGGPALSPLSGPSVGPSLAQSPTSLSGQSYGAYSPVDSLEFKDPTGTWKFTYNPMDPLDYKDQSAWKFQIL
# In short: as §1
# [10] = biological target: ETV1 (Homo sapiens, UniProt P50549 1-477); conditions: protein: recombinant; tags: N-terminal GST; dsDNA, one strand shown
# Chain of ETV1 (P50549 whole entry): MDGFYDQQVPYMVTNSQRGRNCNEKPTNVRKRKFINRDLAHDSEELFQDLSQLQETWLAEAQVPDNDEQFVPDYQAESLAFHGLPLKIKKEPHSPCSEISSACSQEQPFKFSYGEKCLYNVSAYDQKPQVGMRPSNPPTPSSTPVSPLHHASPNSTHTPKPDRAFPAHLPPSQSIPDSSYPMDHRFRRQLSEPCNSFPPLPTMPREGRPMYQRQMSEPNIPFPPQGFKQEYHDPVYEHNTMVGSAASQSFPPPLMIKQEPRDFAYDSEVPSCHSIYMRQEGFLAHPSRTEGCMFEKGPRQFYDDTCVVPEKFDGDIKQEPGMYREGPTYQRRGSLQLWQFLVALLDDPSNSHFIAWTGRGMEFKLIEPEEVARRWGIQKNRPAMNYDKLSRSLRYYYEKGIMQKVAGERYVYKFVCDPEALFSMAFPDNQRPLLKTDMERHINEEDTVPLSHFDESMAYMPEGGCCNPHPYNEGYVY
# In short: as §1
# [11] = biological target: T6, ERF (Homo sapiens, UniProt P50548 1-548); conditions: protein: recombinant; tags: N-terminal GST; dsDNA, one strand shown
# T6 sequence: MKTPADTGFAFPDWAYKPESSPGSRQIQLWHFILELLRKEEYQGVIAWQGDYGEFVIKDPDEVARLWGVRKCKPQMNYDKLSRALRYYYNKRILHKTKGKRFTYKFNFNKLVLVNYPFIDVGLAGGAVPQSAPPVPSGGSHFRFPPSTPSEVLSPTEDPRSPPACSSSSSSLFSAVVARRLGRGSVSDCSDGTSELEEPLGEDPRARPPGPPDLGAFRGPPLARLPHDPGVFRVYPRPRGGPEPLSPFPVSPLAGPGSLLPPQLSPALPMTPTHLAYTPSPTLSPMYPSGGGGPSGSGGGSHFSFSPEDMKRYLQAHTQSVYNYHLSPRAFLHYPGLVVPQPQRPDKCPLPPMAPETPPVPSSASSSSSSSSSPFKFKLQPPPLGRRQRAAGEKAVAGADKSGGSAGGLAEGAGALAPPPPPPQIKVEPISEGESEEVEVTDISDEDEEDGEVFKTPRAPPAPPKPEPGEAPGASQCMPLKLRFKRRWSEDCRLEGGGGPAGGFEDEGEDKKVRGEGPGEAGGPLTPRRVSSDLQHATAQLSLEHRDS
# In short: as §1
# [12] = biological target: T7, ETV3L (Homo sapiens, UniProt Q6ZN32 1-361); conditions: protein: recombinant; tags: N-terminal GST; dsDNA, one strand shown
# T7 sequence: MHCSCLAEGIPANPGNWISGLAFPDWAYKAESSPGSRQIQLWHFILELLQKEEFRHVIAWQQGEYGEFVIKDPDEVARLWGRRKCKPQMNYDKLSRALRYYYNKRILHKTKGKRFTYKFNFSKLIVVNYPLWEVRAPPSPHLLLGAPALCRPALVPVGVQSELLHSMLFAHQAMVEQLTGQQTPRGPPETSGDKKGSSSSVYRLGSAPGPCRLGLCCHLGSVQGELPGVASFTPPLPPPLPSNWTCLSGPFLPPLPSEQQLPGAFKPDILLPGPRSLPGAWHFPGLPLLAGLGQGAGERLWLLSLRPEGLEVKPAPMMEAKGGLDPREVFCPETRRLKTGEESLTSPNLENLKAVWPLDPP
# In short: as §1
# [13] = biological target: T8, ETS2 (Homo sapiens, UniProt P15036 1-469); conditions: protein: recombinant; tags: N-terminal GST; dsDNA, one strand shown
# T8 sequence: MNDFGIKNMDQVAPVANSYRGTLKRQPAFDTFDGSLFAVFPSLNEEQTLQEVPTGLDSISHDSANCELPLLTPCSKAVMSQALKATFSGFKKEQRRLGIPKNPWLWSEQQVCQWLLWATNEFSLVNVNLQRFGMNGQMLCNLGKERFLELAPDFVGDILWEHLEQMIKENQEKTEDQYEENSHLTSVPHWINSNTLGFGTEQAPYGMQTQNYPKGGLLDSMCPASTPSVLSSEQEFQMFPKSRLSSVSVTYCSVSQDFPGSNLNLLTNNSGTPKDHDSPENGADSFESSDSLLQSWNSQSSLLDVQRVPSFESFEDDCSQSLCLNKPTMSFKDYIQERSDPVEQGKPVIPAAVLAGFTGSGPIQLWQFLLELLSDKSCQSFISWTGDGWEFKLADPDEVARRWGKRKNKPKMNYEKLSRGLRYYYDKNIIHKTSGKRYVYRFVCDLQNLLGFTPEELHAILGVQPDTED
# In short: as §1
# [14] = biological target: T9, SPDEF (Homo sapiens, UniProt O95238 1-335); conditions: protein: recombinant; tags: N-terminal GST; dsDNA, one strand shown
# T9 sequence: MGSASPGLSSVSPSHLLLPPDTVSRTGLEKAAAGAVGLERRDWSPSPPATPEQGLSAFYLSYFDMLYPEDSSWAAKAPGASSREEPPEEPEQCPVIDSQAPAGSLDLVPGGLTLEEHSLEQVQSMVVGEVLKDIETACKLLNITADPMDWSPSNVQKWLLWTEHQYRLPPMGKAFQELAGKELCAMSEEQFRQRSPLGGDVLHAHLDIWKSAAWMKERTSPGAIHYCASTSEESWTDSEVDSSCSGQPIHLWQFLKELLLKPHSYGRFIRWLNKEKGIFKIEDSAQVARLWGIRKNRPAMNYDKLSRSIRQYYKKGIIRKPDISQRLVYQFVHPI
# In short: as §1
# [15] = biological target: T10, ETV7 (Homo sapiens, UniProt Q9Y603 1-341); conditions: protein: recombinant; tags: N-terminal GST; dsDNA, one strand shown
# T10 sequence: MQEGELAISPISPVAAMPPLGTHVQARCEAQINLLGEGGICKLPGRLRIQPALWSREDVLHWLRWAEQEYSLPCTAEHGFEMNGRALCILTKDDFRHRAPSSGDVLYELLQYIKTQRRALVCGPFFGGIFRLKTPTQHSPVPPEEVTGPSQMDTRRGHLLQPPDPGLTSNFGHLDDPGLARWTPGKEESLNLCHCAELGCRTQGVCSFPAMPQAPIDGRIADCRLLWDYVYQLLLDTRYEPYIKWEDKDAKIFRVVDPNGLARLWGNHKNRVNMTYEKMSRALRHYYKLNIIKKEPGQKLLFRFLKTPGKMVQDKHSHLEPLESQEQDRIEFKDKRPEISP
# In short: as §1
# [16] = biological target: T11, ELF5 (Homo sapiens, UniProt Q9UKW6-2 1-255); conditions: protein: recombinant; tags: N-terminal GST; dsDNA, one strand shown
# T11 sequence: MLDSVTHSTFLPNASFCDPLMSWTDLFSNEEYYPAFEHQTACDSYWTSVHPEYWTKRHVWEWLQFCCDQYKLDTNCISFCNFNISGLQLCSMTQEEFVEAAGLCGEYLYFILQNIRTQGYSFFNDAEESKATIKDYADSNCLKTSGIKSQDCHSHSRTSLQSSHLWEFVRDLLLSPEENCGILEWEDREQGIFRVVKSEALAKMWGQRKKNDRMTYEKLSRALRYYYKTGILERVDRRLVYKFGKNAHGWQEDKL
# In short: as §1
# [17] = biological target: T12, ETV3 (Homo sapiens, UniProt P41162-2 1-143); conditions: protein: recombinant; tags: N-terminal GST; dsDNA, one strand shown
# T12 sequence: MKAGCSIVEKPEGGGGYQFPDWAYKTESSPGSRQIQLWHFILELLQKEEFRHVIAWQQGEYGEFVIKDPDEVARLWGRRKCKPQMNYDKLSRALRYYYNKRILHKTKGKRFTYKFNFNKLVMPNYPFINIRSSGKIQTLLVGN
# In short: as §1
# [18] = biological target: ETV6 (Homo sapiens, UniProt P41212 1-452); conditions: protein: recombinant; tags: N-terminal GST; dsDNA, one strand shown
# Chain of ETV6 (P41212 whole entry): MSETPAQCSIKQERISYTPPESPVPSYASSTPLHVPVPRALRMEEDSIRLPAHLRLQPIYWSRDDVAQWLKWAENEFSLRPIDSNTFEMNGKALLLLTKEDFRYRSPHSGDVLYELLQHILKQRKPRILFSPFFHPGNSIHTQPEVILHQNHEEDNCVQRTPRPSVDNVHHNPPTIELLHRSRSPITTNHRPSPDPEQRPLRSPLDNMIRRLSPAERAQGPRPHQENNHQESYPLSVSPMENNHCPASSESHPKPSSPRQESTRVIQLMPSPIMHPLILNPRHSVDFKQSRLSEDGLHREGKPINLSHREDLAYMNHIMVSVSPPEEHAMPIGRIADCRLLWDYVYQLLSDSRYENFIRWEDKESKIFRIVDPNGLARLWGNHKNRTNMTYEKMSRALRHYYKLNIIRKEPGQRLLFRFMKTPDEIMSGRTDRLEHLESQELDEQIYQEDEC
# In short: as §1
sequence,measurement,setting,value
AAGCAT,binding signal,[1],"1.07 fold enrichment (6-mer frequency, TF over GST control)"
same,binding signal,[2],"1.06 fold enrichment (6-mer frequency, TF over GST control)"
same,binding signal,[3],"1.15 fold enrichment (6-mer frequency, TF over GST control)"
same,binding signal,[4],"1.06 fold enrichment (6-mer frequency, TF over GST control)"
same,binding signal,[5],"1.13 fold enrichment (6-mer frequency, TF over GST control)"
same,binding signal,[6],"1.19 fold enrichment (6-mer frequency, TF over GST control)"
same,binding signal,[7],"1.06 fold enrichment (6-mer frequency, TF over GST control)"
same,binding signal,[8],"1.17 fold enrichment (6-mer frequency, TF over GST control)"
same,binding signal,[9],"1.14 fold enrichment (6-mer frequency, TF over GST control)"
same,binding signal,[10],"1.04 fold enrichment (6-mer frequency, TF over GST control)"
same,binding signal,[11],"1.19 fold enrichment (6-mer frequency, TF over GST control)"
same,binding signal,[12],"1.09 fold enrichment (6-mer frequency, TF over GST control)"
same,binding signal,[13],"1.2 fold enrichment (6-mer frequency, TF over GST control)"
same,binding signal,[14],"1.08 fold enrichment (6-mer frequency, TF over GST control)"
same,binding signal,[15],"1.14 fold enrichment (6-mer frequency, TF over GST control)"
same,binding signal,[16],"1.06 fold enrichment (6-mer frequency, TF over GST control)"
same,binding signal,[17],"1.13 fold enrichment (6-mer frequency, TF over GST control)"
same,binding signal,[18],"1.14 fold enrichment (6-mer frequency, TF over GST control)"
